From PubChem BioAssay AID624330 (Southern Research Specialized Biocontainment Screening …, 2012) come the findings set out here.

What is called inhibition is the change of the read-out against control, counted positive when it falls.

Out of some 340,000 compounds screened, about 2,100 (0.62%) were called active. Not all results are given here. Potency and affinity values are given separately. A number with no mark means an inactive call.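 Rule for the calls: active = first-screen hits whose inhibition reached a set limit at any dose in the follow-up dose series; inconclusive = inhibition above the set first-screen limit but never retested; inactive = the rest.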

Sequence of Rac GTPase-activating protein 1 (Homo sapiens) (Q9H0H5 whole entry, looked up): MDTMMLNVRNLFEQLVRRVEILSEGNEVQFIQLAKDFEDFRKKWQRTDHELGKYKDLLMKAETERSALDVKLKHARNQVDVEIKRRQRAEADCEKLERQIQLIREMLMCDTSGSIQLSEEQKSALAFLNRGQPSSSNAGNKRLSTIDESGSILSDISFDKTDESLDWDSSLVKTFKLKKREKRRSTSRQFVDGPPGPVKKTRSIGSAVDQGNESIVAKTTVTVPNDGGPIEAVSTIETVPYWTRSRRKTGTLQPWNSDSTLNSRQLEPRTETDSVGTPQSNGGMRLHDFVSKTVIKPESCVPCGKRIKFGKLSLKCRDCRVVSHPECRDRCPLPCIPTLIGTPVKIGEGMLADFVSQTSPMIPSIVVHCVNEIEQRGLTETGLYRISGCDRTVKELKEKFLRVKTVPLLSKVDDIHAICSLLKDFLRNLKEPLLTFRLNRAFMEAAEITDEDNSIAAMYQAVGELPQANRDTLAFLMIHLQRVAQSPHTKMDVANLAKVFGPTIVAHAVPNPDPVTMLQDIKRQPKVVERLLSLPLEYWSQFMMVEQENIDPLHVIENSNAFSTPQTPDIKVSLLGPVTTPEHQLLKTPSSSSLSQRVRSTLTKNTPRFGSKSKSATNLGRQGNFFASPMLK

The experiment has as its target Rac GTPase-activating protein 1 (Homo sapiens) (UniProt Q9H0H5). Nature of the experiment: blockers of MgcRacGAP-driven Rac1 GTP hydrolysis – biochemical, ADP Hunter fluorescence, primary and confirmatory, confirmation (AID 624330).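 Note: fluorescence reports GDP produced by GAP-driven GTP hydrolysis.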 The settings on record: MgcRacGAP-stimulated Rac1 GTP hydrolysis, at 30 µM, stronger effect = higher value, GST-tagged Rac1 F28L mutant substrate.
In the case of `COc1ccccc1-c1nnc(SCC(=O)NC2CCS(=O)(=O)C2)n1N` (stereo unspecified), the inhibition is 8.87%. With `Cc1cnc(C(=O)OCC(=O)c2ccc(-c3ccccc3)cc2)cn1`, the inhibition is -1.23%. In the case of `Cc1cnc(C(=O)Oc2c(C)ccc(C)c2C)cn1`, the inhibition is -0.23%. Take `Cc1ccc(S(=O)(=O)N2CCC(C(=O)NCCc3ccccc3)CC2)cc1`: the inhibition was 2.72%. Next, `CSCCC(NC(=O)c1ccccc1Cl)C(=O)NNC(=O)c1ccncc1` (stereo unspecified): 7.49%; `c1ccc(Cn2cc(-c3ccccc3)cn2)cc1`: 6.79%; `COc1ccc(C(C#N)=C2C=C(Cl)C(=NO)C=C2Cl)cc1`: -1.89%. Regarding `COc1ccc(C(C#N)=C2C=CC(=NO)C(C)=C2Cl)cc1`, the inhibition was 21.7%. For the compound `COC(=O)c1ccc(NC(=O)CN2CCN(c3ccccn3)CC2)cc1`, the inhibition is 2.35%.

For the compound `O=C(CN1CCN(c2ccccn2)CC1)Nc1ccccc1`, the inhibition was -4.1%. As for `CC(=O)Nc1ccc(NC(=O)CN2CCN(c3ccccn3)CC2)cc1`, the inhibition is 6.59%.

With `CC(C)c1ccc(NC(=O)CN2CCN(c3ccccn3)CC2)cc1`, the inhibition was 7.53%.

Consider `CN1CCN(C(=O)c2cnn3c(C(F)(F)F)cc(-c4ccc5c(c4)OCO5)nc23)CC1`, for which the inhibition is 9.9%. In the case of `O=c1[nH]c2c(s1)C(c1ccc(O)cc1)C1C3CCC(C3)C1S2` (stereo unspecified) it was 11.5%. In the case of `C[C@H](NC(=O)[C@H](Cc1ccccc1)n1c(=O)[nH]c2ccccc2c1=O)C(=O)N1CCC[C@H]1C(=O)O` it was -3.53%; in that of `O=C1C=C(NCCc2cc(Br)c(O)c(Br)c2)C(=O)c2ncccc21`, 9.18%; in that of `COc1ccc(CCN2C(=O)c3cccnc3C2=O)cc1OC`, 12.5%. Next, `CCOC(=O)C1CCN(C(=O)C2CCN(C(=O)c3ccc([N+](=O)[O-])cc3)CC2)CC1`: 12%; `CCOC(=O)c1ccc(-n2c(=S)sc3c(=O)[nH]c(C)nc32)cc1`: 16.1%; `C=CCNC(=O)C(=O)N/N=C/c1cccc(Br)c1`: 5.98%. In the case of `O=C(O)c1ccccc1-c1c2cc(I)c(=O)c(I)c-2oc2c(I)c(O)c(I)cc12`, the inhibition was 28.3%. Consider `O=c1ccc2c(-c3ccccc3S(=O)(=O)O)c3ccc(O)c(O)c3oc-2c1O`, for which the inhibition is 42.2%.

As for `O=C(NCc1ccccc1)c1onc(CS(=O)(=O)c2ccccn2)c1C(=O)NCc1ccccc1`, the inhibition was -5.99%.

`NC(=O)C(c1ccc(Cl)cc1)c1ccc(Sc2ccc(Cl)cc2)nn1` (stereo unspecified): the inhibition is 11.6%. Next, `Nc1cccc(C(=O)Nc2cccc3ncccc23)c1`: -7.17%.

On to `O=C(/C=C/c1ccc(Cl)c(Cl)c1)N1CCOCC1`, for which the inhibition is -0.69%.

Regarding `O=C(CCC(=O)N1CCOCC1)Nc1ccc(Cl)c(Cl)c1`, the inhibition was 5.89%.

With `O=C1/C(=C/c2ccccc2)CN(C(=O)CCN2CCOCC2)C/C1=C\c1ccccc1`, the inhibition is 27.7%. In the case of `C=CC(=O)N1C/C(=C/c2ccc(Cl)cc2)C(=O)/C(=C\c2ccc(Cl)cc2)C1` it was 13.6%. `C=CC(=O)N1C/C(=C/c2ccc(F)cc2)C(=O)/C(=C\c2ccc(F)cc2)C1`: the inhibition was 13.1%.

For `CCOC(=O)N1C/C(=C\c2ccccc2)C(=O)/C(=C/c2ccccc2)C1`, the inhibition is 12.1%. Next, `C=CC(=O)N1C/C(=C/c2ccccc2)C(=O)/C(=C\c2ccccc2)C1`: 26.6%; `CCN(CC)CCC(=O)N1c2ccccc2Sc2ccc(Cl)cc21`: 2.76%.

For the compound `O=C(Nc1ccc(N2CCOCC2)cc1)c1ccc(Cl)c(S(=O)(=O)N2CCCCC2)c1`, the inhibition was 0.26%. In the case of `CC1CC(=O)C2=C(C1)Nc1nc3ccccc3n1C2c1cccnc1` (stereo unspecified), the inhibition was 6.35%. In the case of `O=C(COc1cccc2cccnc12)Nc1cccc(S(=O)(=O)N2CCCC2)c1` it was 7.88%; in that of `CCCCCCc1ccc(N2C[C@H](Cc3ccccc3)[C@@H](CC(=O)Nc3ccccc3)C2=O)cc1`, 3.37%.

As for `COc1cc(OC)c(N(C)C(=O)c2cn(C)c(=O)c3cc(OC)c(OC)cc23)cc1Cl`, the inhibition was 9.25%. In the case of `COC(=O)c1ccc(CNC(=O)C2CCC(=O)N(CCN3CCOCC3)C2)cc1` (stereo unspecified) it was 6.54%; in that of `CCOC(=O)N1CCC(Nc2c([N+](=O)[O-])cc(C(=O)O)cc2[N+](=O)[O-])CC1`, 9.55%. Take `Cc1ccc(NC(=O)COC(=O)COc2cccc3c2OC(C)(C)C3)cc1S(=O)(=O)N1CCOCC1`: the inhibition was 5.48%. Turning to `CC1=C(C(=O)N(C)C)CC(CC(=O)NCCN2CCOCC2)C(=O)N1CCC1=CCCCC1` (stereo unspecified), the inhibition is 19.4%. Next, `O=C1/C(=C\c2ccccc2)CCC/C1=C/c1ccccc1`: -6.55%. As to `COc1ccc(OC(=O)N2C/C(=C/c3ccccc3)C(=O)/C(=C\c3ccccc3)C2)cc1`, the inhibition is -4.51%. Next, `CCOC(=O)C1(C)C=C(Nc2ccc(NC(C)=O)cc2)C(=O)N1c1ccc(NC(C)=O)cc1` (stereo unspecified): 4.87%; `CCOC(=O)C1(C)C=C(Nc2ccc(C)cc2)C(=O)N1c1ccc(C)cc1` (stereo unspecified): 1.9%.

As for `CC(C)N1C(=O)c2ccccc2C1C(=O)NCCc1ccccc1` (stereo unspecified), the inhibition is 3.65%. Next, `COCC(=O)N(Cc1cc2cccc(C)c2[nH]c1=O)c1ccccc1`: 2.29%.

Regarding `CCOc1ccc(OCCC(=O)OCC(=O)c2c(N)n(CC(C)C)c(=O)n(C)c2=O)cc1`, the inhibition is 15%. In the case of `O=C(O)C1Nc2c(Cl)cc(Cl)c(Cl)c2C2C=CCC12` (stereo unspecified) it was 17.2%. For `Cc1cc(C)c2c(c1)NC(c1cc3c(cc1Br)OCO3)C1CC=CC21` (stereo unspecified), the inhibition is -0.13%.

`CC1Cc2cc(S(=O)(=O)N3CCC(C(=O)N(C)Cc4ccccc4)CC3)ccc2N1C(=O)C1CC1` (stereo unspecified): the inhibition was 8.31%.

For the compound `Fc1ccc(-n2cc(CNCCc3ccncc3)c(-c3ccccc3Cl)n2)cc1`, the inhibition is 1.7%. Take `CCOc1ccc(OCC(=O)Nc2cc(Cl)ccc2-n2cncn2)cc1`: the inhibition is 20.4%. In the case of `CCN(C(=O)COC(=O)CCCc1c[nH]c2ccccc12)c1c(N)n(Cc2ccccc2)c(=O)[nH]c1=O` it was -4.19%. In the case of `Cc1ccc2oc(=O)c(/C=C(\O)c3cccs3)nc2c1` it was 15.8%. As for `O=c1oc2ccc(Cl)cc2nc1/C=C(\O)c1cccs1`, the inhibition is 19.2%. As for `O=c1oc2ccc(Cl)cc2nc1/C=C(\O)c1ccco1`, the inhibition is 25%. Next, `Cc1ccc2oc(=O)c(/C=C(\O)c3ccco3)nc2c1`: 18.2%.

As for `CN(CCO)c1cc(NCCCN2CCC(Cc3ccccc3)CC2)c2nonc2c1[N+](=O)[O-]`, the inhibition was 4.68%. Turning to `Cc1ccc(NC(=O)c2ccc(-n3cccn3)c([N+](=O)[O-])c2)cc1`, the inhibition was 6.01%. Next, `Cc1ccc(C(=O)Nc2ccncc2)cc1[N+](=O)[O-]`: 10.1%; `O=C(Nc1ccncc1)c1ccc(Cl)c(Cl)c1`: 4.24%. In the case of `O=C(Nc1ccc(NC(=O)c2ccc(Cl)cc2Cl)cc1)c1ccc2c(c1)OCO2` it was 5.16%; in that of `COc1ccc(N(C(=O)/C=C/c2ccccc2)C2=CC3CCC(C2)N3C)cc1` (stereo unspecified), 1.64%.

On to `COc1cc2[nH]c(C(=O)N3CCC(Cc4ccccc4)CC3)cc2c(OC)c1OC`, for which the inhibition was 4.96%. In the case of `Cc1ccc(-n2nc(C)c3c2OC(N)=C(C#N)C3c2ccc(F)cc2)cc1` (stereo unspecified), the inhibition was 6.17%. In the case of `Cc1c(C(=O)N/N=C/c2cccs2)nc2ccccn12` it was 4.8%; in that of `CCN1C(=O)c2ccc(C(=O)Nc3c(C)cc(C)cc3C)cc2C1=O`, -2.89%. In the case of `Cc1cc(N)ccc1NC(=O)c1ccccc1` it was 6.01%.

For `Cc1ccc(C(=O)Nc2ccc(O)cc2C(=O)O)cc1`, the inhibition is 14.9%.

Turning to `CC(C)(C)N1C(=O)c2ccc(C(=O)Nc3ccc(C(=O)O)cc3)cc2C1=O`, the inhibition is 1.96%. As for `CC(C)CN1C(=O)c2ccc(C(=O)Nc3ccc(O)cc3C(=O)O)cc2C1=O`, the inhibition is 15.1%.

Turning to `CC(C)(C)N1C(=O)c2ccc(C(=O)Nc3cc(C(=O)O)cc(C(=O)O)c3)cc2C1=O`, the inhibition was 13.1%. As for `Cc1ccc(N2C(=O)c3ccc(C(=O)N4CCOCC4)cc3C2=O)cc1C`, the inhibition was -11.3%.

For the compound `O=C(COC(=O)c1ccc(O)cc1O)c1ccc(Cl)cc1`, the inhibition was 2.91%. As for `CCCOP(=O)(c1ccc(N(C)C)cc1)C(O)c1ccccc1OC` (stereo unspecified), the inhibition was 4.57%. In the case of `Nc1cc2c(cc1Cl)-c1ccc(Cl)cc1C2=O` it was 3.85%.

As to `Nc1ccc2c(c1)C(=O)c1ccc(N)cc1-2`, the inhibition was 22.8%.

For `Nc1ccc2c(c1)C(=O)c1cc(Cl)c(Cl)cc1-2`, the inhibition was 7.4%. In the case of `Nc1ccc2c(c1)C(=O)c1ccccc1-2` it was 18.2%; in that of `CCOC(=O)C1CCN(CCC(=O)Nc2ccccc2)CC1`, 12.6%; in that of `Cc1cccc(NC(=S)NCc2cccs2)c1`, 9.05%. In the case of `O=C(/C=C/c1ccc(F)cc1)NC(Cc1c[nH]c2ccccc12)C(=O)O` (stereo unspecified) it was -4.83%; in that of `COc1cc(C(=O)N[C@@H](Cc2c[nH]c3ccccc23)C(=O)O)cc(OC)c1OC`, 1.53%. In the case of `Cc1nn(-c2ccccc2)c(NC(=O)c2cccs2)c(-c2ccccc2)c1=O` it was 0.27%; in that of `Cc1cccc(NC(=O)N2CCCCCC2)c1`, 4.32%; in that of `CCc1cc2c(SCc3ccc(C(=O)OC)o3)ncnc2s1`, 7.63%. Regarding `CC(=O)NN1C(=O)/C(=C\c2ccc(Cl)cc2)SC1=S`, the inhibition is 7.77%. As for `COc1cccc(/C=C2\SC(=S)N(NC(=O)c3ccncc3)C2=O)c1`, the inhibition is 15.5%. In the case of `O=C1/C(=C\c2ccc(O)cc2)SC(=S)N1c1cccnc1` it was 2.66%; in that of `CCOc1cc(/C=C2\SC(=S)N(Nc3ccccc3)C2=O)ccc1O`, 11.1%; in that of `O=C(NN1C(=O)/C(=C/c2cccs2)SC1=S)c1ccncc1`, 8.88%. In the case of `CC(=O)NN1C(=O)/C(=C\c2ccc(C)cc2)SC1=S` it was 9.68%; in that of `COc1cc(/C=C2\SC(=S)N(Nc3ccccc3)C2=O)cc(OC)c1OC`, 11.2%. In the case of `O=C1/C(=C\c2ccc(O)cc2)SC(=S)N1Cc1ccccc1` it was 10.6%.
